12-LOX inh – Primary qHTS assay for inhibitors of human arachidonate 12S-lipoxygenase (ALOX12): Round 2. Potency, µM (doses to about 108 µM), inactives show top-dose activity change, negative = inhibition, actives largely listed as inhibitors. Polyunsaturated fatty acid lipoxygenase ALOX12 (Homo sapiens), P18054. purified 12hLO, xylenol orange hydroperoxide absorbance. actives 1.1% (n = 580,000); further: on the % scale 0 is the no-effect control and ±100 the full control effect
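Hydroperoxide product was detected by ferrous iron/xylenol orange as the 573 to 405 nm absorbance ratio. Arachidonic acid at 40 uM (final) was turned over for 30 min at room temperature by 150 nM human 12hLO, pH 7.0 Hepes buffer, after 15 min compound preincubation.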
PLK1 PBD inh – qHTS for Inhibitors of PLK1-PDB (polo-like kinase 1 - polo-box domain): Primary Screen. Plk1 PBD binding of FITC phosphopeptide, fluorescence polarization. Potency, µM, without a hit: max response, negative = inhibition, most hits filed as inhibitors. actives 2.8% (n = 360,000). AID 720504, 2013; further: series mostly up to about 57 µM; on the % scale 0 is the no-effect control and ±100 the full control effect; nearly all actives have a fitted effect of over 65% in size
G9a block – qHTS Assay for Inhibitors of Histone Lysine Methyltransferase G9a; G9a H3K9 monomethylation, AlphaScreen, 2 h; Potency, µM (titrated, usually from 102 µM), without a hit: top-dose activity, negative = inhibition, actives largely listed as inhibitors; actives 8.8% (n = 350,000); further: on the % scale 0 is the no-effect control and ±100 the full control effect; nearly all actives have a fitted effect of over 75% in size
Target sequence (Q96KQ7 913-1193 limits assumed): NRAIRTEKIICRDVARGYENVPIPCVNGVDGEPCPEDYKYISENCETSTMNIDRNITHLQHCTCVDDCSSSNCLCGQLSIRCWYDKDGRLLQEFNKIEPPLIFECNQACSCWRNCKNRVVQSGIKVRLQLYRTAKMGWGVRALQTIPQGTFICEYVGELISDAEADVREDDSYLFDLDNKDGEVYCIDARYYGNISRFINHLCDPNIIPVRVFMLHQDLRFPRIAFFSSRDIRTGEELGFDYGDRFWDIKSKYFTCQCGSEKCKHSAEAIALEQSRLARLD
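Signal arises when biotinylated H3K9 peptide, once monomethylated, bridges streptavidin donor and antibody-captured acceptor beads. Enzyme at 20 nM was preincubated 15 min with test compounds; peptide 500 nM and SAM 20 uM then reacted for 2 h.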
HP1b binding inh – HTS for Inhibitors of HP1-beta Chromodomain Interactions with Methylated Histone Tails | Potency, µM (top dose mostly 114 µM), for the others: top-dose activity change, negative = inhibition, most hits filed as inhibitors | Chromobox protein homolog 1 (Homo sapiens), P83916 | AlphaScreen HP1-beta / biotin-H3K9me3 peptide binding | AID 540317, 2011 | actives 0.56% (n = 390,000); further: nearly all actives have a fitted effect of over 70% in size
Target sequence (P83916 whole entry, looked up): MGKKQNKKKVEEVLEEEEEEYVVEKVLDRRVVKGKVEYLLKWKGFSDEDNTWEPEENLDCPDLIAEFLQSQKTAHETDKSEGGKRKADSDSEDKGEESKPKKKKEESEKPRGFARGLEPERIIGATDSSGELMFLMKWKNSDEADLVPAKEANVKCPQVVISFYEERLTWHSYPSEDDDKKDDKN
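HP1-beta protein (50 nM final) preincubated 30 min at room temperature with biotinylated H3(1-18)K9me3 peptide (50 nM) in PBS pH 7.4, 0.01% Tween-20, then compound added for 30 min. AlphaScreen streptavidin donor/nickel chelate acceptor beads (10 ug/mL final), 30 min dark, luminescence read.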
JMJD2A Tudor inh – qHTS Assay for Inhibitors of JMJD2A-Tudor Domain | Potency, µM (doses to about 114 µM), inactives show top-dose activity change, negative = inhibition, most hits filed as inhibitors | AID 504339, 2011 | AlphaScreen JMJD2A-Tudor / H3K4me3 peptide binding | Lysine-specific demethylase 4A (Homo sapiens), O75164 | actives 4.4% (n = 390,000); further: on the % scale 0 is the no-effect control and ±100 the full control effect; nearly all actives have a fitted effect of over 50% in size
BAZ2B block – qHTS Assay for Inhibitors of BAZ2B. Potency, µM (titrated, usually from 114 µM), for the others: at the top dose activity change, negative = inhibition, actives largely listed as inhibitors. actives 4.4% (n = 360,000). Bromodomain adjacent to zinc finger domain protein 2B (Homo sapiens), Q9UIF8. AlphaScreen BAZ2B-H3K14Ac peptide displacement; further: on the % scale 0 is the no-effect control and ±100 the full control effect; nearly all actives have a fitted effect of over 60% in size
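BAZ2B 50 nM plus b-H3(5-23)K14Ac 50 nM, PBS pH 7.4/0.01% Tween-20, 30 min RT; compound added (max 110 uM), 30 min RT; streptavidin donor/Ni-chelate acceptor beads 10 ug/mL final, 20 min dark; AlphaScreen read.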
The depositor's hits bear a star; i = inactive; ? = inconclusive; . = no result shown; ! = repeats disagree; [ ] = remark or other dose. Compounds with a hit are over-represented: about 9% of the library has one in this group of screens. The call rests on the fitted dose curve; in most records, active means well fitted curve in the direction sought with a large enough effect; inconclusive means small, poorly fitted or top-dose-only effect, or another doubt; inactive means no such curve, though single readings can be large; an effect the other way counts as inactive or inconclusive. Potency means the concentration at half of the fitted maximal effect.

SMILES	12-LOX inh	PLK1 PBD inh	G9a block	HP1b binding inh	JMJD2A Tudor inh	BAZ2B block
CCCCSCCCNC(=O)Nc1cccc(OC)c1	-2.6%	-2.9%	?	9.3%	-17.9%	-11.5%
O=C(O)c1ccc2ncsc2c1	44.7µM*	?	?	-23.0%	20µM*	20µM*
O=C(Cn1nc(-c2ccc(F)cc2)ccc1=O)NC1CCCc2c1[nH]c1ccccc21 (configuration not stated)	35.5µM*	.	.	.	.	.
Cc1cccc(OCCn2ccnc2)c1C	?	-22.7%	.	18.9%	-18.5%	-1.8%
COc1ccccc1NC(=O)CC(NCc1ccccc1)C(=O)O (configuration not stated)	-12.4%	-9.4%	?	-8.6%	11.2µM*	?
C=CCNC(=O)c1ccccc1NS(=O)(=O)c1ccc(SC)cc1	-7.6%	-5.3%	-3.6%[12.7 µM]	34.2%	-1.1%	0.5%
O=C(NC1(C(F)(F)F)NC(=O)N(c2ccccc2F)C1=O)c1ccncc1 (configuration not stated)	-17.5%	0.4%	7.5%	37.3%	0.0%	-3.2%
CCOc1ccc(S(=O)(=O)N2CCCCC2)cc1NC(=O)CCc1ccc(OC)cc1	17.2%	-2.0%	?	26.9%	-5.6%	8.6%
COc1ccc(S(=O)(=O)c2c(O)c3ccc(C(=O)Nc4ccc(F)cc4)cc3[nH]c2=O)cc1	39.2%	29.9µM*	5.4%[59 µM]	-0.9%	50.1µM*	-29.3%
O=C(C[n+]1cccc(C(=O)N/N=C/c2ccc(Br)cc2)c1)c1ccccc1	10.4%	-3.4%	1.41µM*	26.7%	?	-9.0%
CNC(=S)N/N=C/c1cn(Cc2ccc(F)cc2)c2ccccc12	28.2µM*	-7.9%	47.7%[59 µM]	14.5%	-24.0%	?
Cc1cc(NC(=O)CCN2CCN(C)CC2)ccc1Br	0.0%	5.6%	13.4%[0.501 µM]	32.7%	89.1µM*	-1.4%
Cc1nn(CCC#N)c2[nH]c(=O)cc(C(F)(F)F)c12	-0.7%	-10.1%	-29.2%	34.1%	-6.2%	-9.7%
O=C(O)c1cccc(NS(=O)(=O)c2ccc(Oc3ccc(S(=O)(=O)Nc4cccc(C(=O)O)c4)cc3)cc2)c1	166.1%	-17.8%	.	24.6%	-9.1%	.
CCOC(=O)c1cnc(SC2CC(=O)N(c3ccccc3)C2=O)nc1N (configuration not stated)	-9.4%	-17.4%	?	45.6%	2.9%	5.0%
COc1ccc(C(=O)N/C(=C\c2ccco2)C(=O)NCCCn2ccnc2)cc1	-16.6%	-12.2%	-41.2%[59 µM]	4.5%	-28.3%	?
COC(=O)c1c(NS(=O)(=O)c2ccc3ccccc3c2)sc2c1CCCC2	?	23.8µM*	?	4.9%	-30.2%	?
Cc1ccc(C)c(CN2C(=O)NC3(CCN(C(=O)Cc4cccc(F)c4)CC3)C2=O)c1	-12.5%	.	.	.	.	.
Cc1cccc(N=Nc2c(C)[nH]n(C(N)=S)c2=O)c1C	-13.9%	.	?	.	.	?
NNc1nc(NCc2ccccc2)nc(N2CCOCC2)n1	2.4%	-2.7%	1.8%[59 µM]	25.7%	?	79.4µM*
O=[N+]([O-])c1ccc(Cl)cc1CN1CCCCCC1	5.01µM*	-4.9%	22.4µM*	?	20µM*	?
Cc1ccc(S(=O)(=O)N(C)c2ccccc2C(=O)Nc2ccc(F)cc2F)cc1	9.9%	-11.8%	.	23.2%	-10.5%	7.8%
CC(C)N(Cc1ccccc1)C(=O)COC(=O)C1CCN(c2ccc(C(F)(F)F)cn2)CC1	-9.6%	-3.4%	35.5µM*	?	11.0%	5.6%
O=C(c1cc2c(s1)CCC2)N1C(=O)c2ccccc2S1(=O)=O	?	-8.3%	39.8µM*	21.4%	?	50.1µM*
Brc1ccccc1OCCCN1CCCCCC1	?	0.3%	56.2µM*	?	1µM*	?
SMILES	12-LOX inh	PLK1 PBD inh	G9a block	HP1b binding inh	JMJD2A Tudor inh	BAZ2B block
CCOc1ccc(S(=O)(=O)NCc2ccncc2)cc1NC(=O)c1ccccc1	-6.1%	-6.9%	56.2µM*	15.2%	-14.4%	2.7%
CCc1ccccc1NC(=O)CSc1ccsc1[N+](=O)[O-]	?	-27.9%	?	-21.5%	?	50.1µM*
COCCn1c(=O)[nH]c(=O)c2c1nc(-c1ccc(-c3ccc(Cl)cc3[N+](=O)[O-])o1)n2Cc1ccccc1	-21.3%	-13.3%	8.91µM*	?	?	?
COc1ccc(Cc2nnc(NC(C)=O)s2)cc1	-26.4%	-13.8%	-26.4%	31.7%	2.1%	2.3%
COc1ccc(C(=O)Nc2nc(CC(=O)NCCc3ccccc3OC)cs2)cc1	-21.8%	-2.3%	-27.5%	19.7%	-12.3%	-3.0%
CC(=O)[C@H]1CC[C@H]2[C@@H]3CC[C@H]4CC(=O)CC[C@]4(C)[C@H]3C(=O)C[C@]12C	10.3%	.	.	.	.	.
CCOc1ccc(-n2c(=S)sc3c(=O)n(-c4ccccc4)c(SC)nc32)cc1	0.0%	-15.6%	19.2%	-6.8%	-26.8%	-12.0%
O=C(CSc1nnc(COc2ccccc2)o1)Nc1nccs1	9.4%	-9.8%	12.7%	64.2%	-33.8%	79.4µM*
COc1cc(/C=N/n2c(=S)[nH]nc(C)c2=O)cc([N+](=O)[O-])c1O	-18.4%	-2.1%	11.3%	37.5%	?	-19.1%
Clc1nc(CN2CCCCC2)nc2sc3c(c12)CCCC3	0.3%	-26.6%	?	1.5%	-30.6%	-8.6%
C=CCOc1ccc(C2C(C(=O)c3ccc(C)o3)=C(O)C(=O)N2Cc2cccnc2)cc1 (configuration not stated)	?	-5.9%	39.8µM*	5.2%	?	-8.6%
CC(C)c1ccc2c(c1)C(c1cccs1)=NNC(c1ccncc1)=N2	2.9%	-9.1%	28.2µM*	13.3%	-33.0%	?

From PubChem BioAssay
